The panel holds about 83,000 compounds, 20% with a hit somewhere; the sample as a whole holds those more often.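 Negative percent growth values reflect cell death: -40 means 40% of the cells present at the start died, and -100 means all died.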 A number with no mark means an inactive call. Calls of active or inactive are those of the source.
These compounds were tested on NCI/ADR-RES ovarian (assay: NCI-60 one-dose screen, 48 h (100 = growth as untreated, 0 = no growth, -100 = all killed)). Details: 10 µM unless noted.
Description: Growth inhibition of the NCI/ADR-RES human […] tumor cell line is measured as a screen for anti-cancer activity. Cells are grown in 96 well plates and exposed to the test compound for 48 hours. Compounds are tested at a single concentration, which is 10^-5 M for most compounds. The reported endpoint is percent growth (GI% or GIPRCNT), where numbers from 0 - 100% represent growth inhibition, and numbers from -100% - 0 represent cell death. For example, a value of 40 represents 60% growth inhibition. A value of 0 means no net growth occurred over the course of the experiment. A value of -40 indicates 40% of cells at the beginning of the experiment died by the end of the experiment. A value of -100 means all cells are dead at the end of the experiment.
NCI-60 Human Tumor Cell Lines Screen was performed using the standard one-dose NCI protocol, which is described in more detail at https://dtp.cancer.gov/discovery_development/nci-60/default.htm.
Compounds with GIPRCNT values below 10 were considered active. Activity score was based on GIPRCNT using the following formula: […]
Score is 0 for GIPRCNT values of 100 or above, 50 for GIPRCNT values of 0, and 100 for GIPRCNT values of -100.

First: O=C(CSc1nc2ccccc2c(=O)n1-c1ccccc1)Nc1ccc(S(=O)(=O)Nc2nccs2)cc1
Second: O=C(CSc1nc2ccccc2c(=O)n1CCc1ccccc1)Nc1ccc(S(=O)(=O)Nc2ccc(Cl)nn2)cc1
The growth of the first is higher: 98.3% for the first, 91.7% for the second.

Going from CCN1CCN(c2ccc(NC(=O)Nc3ccc4c(ccn4-c4ccnc(C(=O)NC)c4)c3)cc2C(F)(F)F)CC1 to CNC(=O)c1cc(N2CCc3cc(NC(=O)Nc4ccc(N5CCN(C)CC5)c(C(F)(F)F)c4)ccc32)ccn1, the growth rises from 86.5% to 97.4%.

First: CCCCCCN1C=C/C(=C\C(=O)n2ccc3ccccc32)c2ccccc21
Second: CCOC(=O)C(=O)Nc1ccc2c(ccn2C(=O)c2cccc(F)c2)c1
The growth of the first is lower: 84.7% for the first, 100% for the second.

Compared with C#CCN(C)CCCOc1ccc(NC(=O)CCCCCCC(=O)NO)cc1Cl, CCCNNC(=O)c1ccc(-c2ccc(NC(=O)CCCCCCC(=O)N[C@H](C(=O)N3C[C@H](O)C[C@H]3C(=O)N[C@@H](C)c3ccc(-c4scnc4C)cc3)C(C)(C)C)cc2)cc1 is higher in growth: 65.4% for the first, 96.7% for the second.

Going from O=S(=O)(Oc1ccc(-c2cn3ccoc3n2)cc1)C1CCCCC1 to O=S(=O)(Oc1ccc(-c2cn3ccsc3n2)cc1)c1cccc(C(F)(F)F)c1, the growth rises from 97.8% to 108%.

Compared with C#C[C@]1(O)CC[C@H]2[C@@H]3CC=C4c5sc(N6CCN(C)CC6)nc5CC[C@]4(C)[C@H]3CC[C@@]21C, C=C(C)[C@@H]1CC[C@]2(C(=O)O)CC[C@]3(C)[C@H](CC[C@@H]4[C@@]5(C)C/C(=C/c6ccccn6)C(=O)C(C)(C)[C@@H]5CC[C@]43C)[C@@H]12 is higher in growth: 36.8% for the first, 37.4% for the second.

First: Cc1ccccc1N1CCN(C2=C(Cl)C(=O)c3ncccc3C2=O)CC1
Second: CN1CCN(c2ccc(Nc3nc(NCCNS(=O)(=O)c4ccccc4)c4sccc4n3)cc2)CC1
The growth of the first is lower: 73.7% for the first, 101% for the second.

Going from CCN(CC)c1ccc(/C=N/NC(=O)c2ccc(NS(C)(=O)=O)cc2)c(O)c1 to CCN(CC)c1ccc(/C=N/NC(=O)c2ccc(S(N)(=O)=O)cc2)cc1, the growth rises from 36.9% to 53.8%.

First: O=C1Nc2ccc(F)cc2/C1=C\C(=O)c1ccc(NS(=O)(=O)c2ccccc2)cc1
Second: O=C(N/N=C\c1ccc([N+](=O)[O-])cc1)c1ccc2nc(-c3ccc(Br)cc3)[nH]c2c1
The growth of the first is higher: 96.7% for the first, 71.4% for the second.

First: O=C(O)CC1CCN(c2ccc3nnc(Cl)n3n2)CC1
Second: C[C@@H]1OCC2(CCN(c3cnc(C(=O)Nc4cc(F)cc5cccnc45)cn3)CC2)[C@@H]1N
The growth of the first is higher: 98.6% for the first, 76.4% for the second.

Going from CS(=O)(=O)c1nccc(-c2c(-c3cccc(OCc4ccc(Cl)c(C(F)(F)F)c4)c3)nc3sccn23)n1 to COc1cc(-c2nc(-c3ccccc3)[nH]c2-c2ccnc(NCCCNS(=O)(=O)c3ccc(C)cc3)n2)ccc1F, the growth falls from 98.2% to 89.8%.

Going from O=C1C(SCc2ccccc2)=C(Cl)CN1c1ccc(Cl)cc1 to CC/C(=C(/c1ccc(Cl)cc1)c1ccc(OCCN)cc1)c1ccccc1, the growth falls from 105% to 99.9%.

Going from CC(=C(c1ccc(OCCCN(C)C)cc1)c1ccc(OCCCN(C)C)cc1)c1ccc(Cl)cc1 to COc1cc2cc(Oc3ccc(NC(=O)Nc4ccc(F)c(C(F)(F)F)c4)cc3)c(C)nc2cc1OCCN(C)C, the growth falls from 95.2% to 41.2%.

First: CCc1cc2c(cc1Cl)nc1c(=O)[nH]c(=O)nc-1n2CCOCC(C)(C)C
Second: CC1=C(C)C(=O)C(Nc2cccc(C(=O)OC(C)(C)C)c2)=C(Cl)C1=O
The growth of the first is lower: 79.2% for the first, 97.6% for the second.

Going from Clc1ccc2[nH]cc(-c3nn4cc(-c5cccnc5)nc4s3)c2c1 to CN(C)c1ccc(-c2cc(-c3c[nH]c4ccccc34)nc(N)c2C#N)cc1, the growth falls from 102% to 14.9%.

Going from Cc1ccc(Nc2nc(SC(C)C)nc(-c3ccccc3)c2C#N)cc1 to COC(=O)c1ccc(NC2=C(Cl)C(=O)C(C)=C(C)C2=O)cc1, the growth falls from 92.2% to 65.2%.

Compared with C/C(=N\NC(N)=S)c1nnn(-c2ccc([N+](=O)[O-])cc2)c1C, Cc1csc(/N=C(N)/N=C(\N)c2cccc(Br)c2)n1 is lower in growth: 98.8% for the first, 72.7% for the second.

First: COc1cc2oc(-c3cccc(NC(=O)c4cccc([N+](=O)[O-])c4)c3)cc(=O)c2c(OC)c1OC
Second: CCOC(=O)c1cccc(NC2=C(Cl)C(=O)C(C)=C(C)C2=O)c1
The growth of the first is lower: 34.6% for the first, 102% for the second.

In the case of N#C/C(=N\Nc1ccc(F)cc1)C(=O)Nc1cc(-c2ccccc2)nn1-c1ccccc1, the growth is reported as 3.07% (active).
For Cc1ccc(NC2=C(Cl)C(=O)c3nc(C)ccc3C2=O)c(C)c1, the growth was 4.37% (active).
With CN1CCN(Cc2ccc(NC(=O)c3cncc(C#Cc4cnc5ccc(N6CCOCC6)nn45)c3)cc2C(F)(F)F)CC1 the growth was -15.8% (active).
COc1ccc(C(C)=C(c2ccc(OCCN3CCCCCC3)cc2)c2ccc(OCCN3CCCCCC3)cc2)cc1 was tested, and the growth was -60% (active).
